# TRHR enhancer: qHTS for Small Molecule Agonists and Allosteric Enhancers of Human TRH Receptor: Primary Screen for Enhancers; hit rate 0.66% among 360,000; AID 493056, 2011; Thyrotropin-releasing hormone receptor (Homo sapiens), P34981; enhancement, % at 2 µM; TRHR cells, fluo-8 calcium fluorescence, EC20 TRH enhancement; in the data active = enhancement above about 30%; also: 0% is about no effect
# Target sequence (P34981 whole entry, looked up): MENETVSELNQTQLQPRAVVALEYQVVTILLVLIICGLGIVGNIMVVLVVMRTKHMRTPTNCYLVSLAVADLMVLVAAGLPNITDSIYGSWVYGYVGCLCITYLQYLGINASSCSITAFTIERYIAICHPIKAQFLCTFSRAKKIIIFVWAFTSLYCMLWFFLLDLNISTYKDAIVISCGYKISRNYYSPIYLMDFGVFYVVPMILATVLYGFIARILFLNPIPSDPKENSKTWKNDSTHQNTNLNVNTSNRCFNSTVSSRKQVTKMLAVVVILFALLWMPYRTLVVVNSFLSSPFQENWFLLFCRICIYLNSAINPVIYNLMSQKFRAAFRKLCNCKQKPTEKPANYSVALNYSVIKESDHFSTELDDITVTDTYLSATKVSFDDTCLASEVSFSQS
#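 Enhancer read-out: after compound pinning and an initial kinetic agonist-mode read, an EC20 of TRH (10 nM final) was injected and fluo-8 calcium signal (Ex 480/Em 530) followed at 1 s/cycle for 100 cycles in TRHR-expressing cells.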
# D1 agonist: Allosteric Agonists of the Human D1 Dopamine Receptor: qHTS. D(1A) dopamine receptor (Homo sapiens), P21728. HEK293 T-REx D1 cells, calcium flux, agonist mode. activation, % at 2 µM. hit rate 1% among 360,000; also: 0% is about no effect
#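 Tetracycline-induced HEK293 TREx D1 cells, force-coupled to calcium signalling, were dye-loaded with a no-wash calcium kit. Compound was pin-added after a 10 s baseline. Fluorescence was read kinetically at 1 cycle/s for 180 s, with calcium rises flagged as agonism.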
# TRHR ag: qHTS for Small Molecule Agonists and Allosteric Enhancers of Human TRH Receptor: Primary Screen for Agonists; Thyrotropin-releasing hormone receptor (Homo sapiens), P34981; hit rate 0.18% among 360,000; AID 493084, 2011; activation, % at 2 µM; TRHR cells, calcium flux fluo-8, FDSS agonist mode; also: 0% is about no effect
#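 In this calcium-flux screen, cells bearing human TRHR are dye-loaded with fluo-8, baselined for 10 cycles, then exposed to library compounds; positive kinetic calcium responses during the agonist phase mark hits, with TRH as control.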
# D1 PAM: Potentiators of Human D1 Dopamine Receptor: qHTS | D(1A) dopamine receptor (Homo sapiens), P21728 | HEK293 TREx D1 cells, calcium flux, dopamine EC20 potentiation | potentiation, % at 10 µM | hit rate 0.036% among 360,000; in the data active = potentiation above about 30%; also: 0% is about no effect
# D1 antagonist: Antagonist of Human D 1 Dopamine Receptor: qHTS. D(1A) dopamine receptor (Homo sapiens), P21728. HEK293 TREx D1 cells, calcium flux, dopamine EC80; active compounds read low. activity change, negative = inhibition, % at 10 µM. hit rate 3.2% among 360,000; in the data active = activity change below about -30%; also: % is scaled to controls: 0 for no effect and ±100 for the full control effect
#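 Tetracycline-induced HEK293 Trex D1 cells, force-coupled to calcium, dye-loaded; compounds added and read 180 s, then EC80 dopamine added and calcium flux tracked kinetically another 180 s.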
# Epigenetic reg: Quantitative High-Throughput Screen for Regulators of Epigenetic Control; murine LDR cells, GFP reporter derepression, 30 h; Potency, µM (top dose mostly 53.9 µM), for inactives: top-dose GFP activation, usual class: activators; hit rate 0.2% among 280,000; AID 1865, 2009; active = well fitted activation curve with a large enough effect; inconclusive = small, poorly fitted or top-dose-only effect; also: potency is read from the fitted curve at half-maximal effect; % of control where 0% means no effect; nearly all actives have a fitted effect of over 60% in size
#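 Murine LDR cells carrying a silenced, genomically integrated CMV-driven GFP reporter were exposed to compound for 30 hours at 37 C. After PBS washes, GFP-positive cells (20–120 um objects) were counted by laser-scanning microplate cytometry.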
# Numbers without * were called inactive; u = inconclusive; x = no result shown; [ ] = another dose, or the depositor's remark. An excerpt weighted towards active compounds, which were near 4.6% of everything screened. Rule as the data show it, unless noted: active = activation above about 30%; inactive = the rest.
SMILES,TRHR enhancer,D1 agonist,TRHR ag,D1 PAM,D1 antagonist,Epigenetic reg
CCOc1ccc(CNC(=O)Cn2cc3c(n2)-c2c(oc(C(=O)N4CCOCC4)c2C)CC3)cc1,-2.2,2.2,0.0,-3.1,-3.7,-2.8%
N#Cc1nc(Nc2cccc(-c3ccccc3)c2)nc(NC2CCCC2)n1,0.9,4.6,1.3,-5.4,-31.1*,x
O=[N+]([O-])c1ccc(N2CCN(CCOc3nonc3-c3ccccc3)CC2)c(Cl)c1,-0.3,0.4,0.0,2.5,-7.0,0.0%
O=C(c1ccc(Cl)cc1)N1CCN(c2ccnc3cc(Cl)ccc23)CC1,10.5,1.5,-0.3,-15.2,-55.4*,2.7%
COCCCNC(=O)c1c(NC(=O)Cc2coc3cc(C)ccc23)sc2c1CCCC2,2.6,1.2,-0.3,0.1,-65.9*,0.8%
O=C(O)CN1C(=O)/C(=C/c2ccc(-c3cccc(Cl)c3)o2)SC1=S,32.0*,5.0,2.1,10.1,12.8,x
CCOC(=O)c1ccc(CN(Cc2ccc(F)cc2)S(=O)(=O)c2cc(C(=O)Nc3cccc(C(F)(F)F)c3)ccc2F)cc1,0.1,10.6,2.7,-0.5,4.2,6.2%
O=C1c2ccccc2-c2onc3c(Br)cc(NC4CCCCC4)c1c23,0.3,39.3*,6.4,-2.9,-1.6,-2.3%
O=C(O)C1(O)CC(O)C(O)C(O)C1 (centres undefined),x,x,x,x,x,-5.5%
O=C(c1cc(-c2ccc(F)cc2)on1)N1CCCC1,-2.7,1.7,0.6,-1.7,-22.2,15.8µM*
Cn1c(=O)c2sccc2n2c(CCCC(=O)NCc3ccccc3)nnc12,4.6,0.1,0.5,-2.8,-8.0,0.0%
CC(=O)Oc1ccccc1C(=O)Oc1ccccc1C(=O)O,-4.6,-0.3,0.4,-0.6,26.2,0.0%
Cc1ccc(Cl)cc1NC(=O)Cn1cc(S(=O)(=O)Cc2ccccc2Cl)c2ccccc21,-3.6,4.1,1.2,2.3,-2.0,u
CC1CCCCN1C(=O)Cn1c(=O)n(-c2ccc(Cl)cc2)c(=O)c2c3c(sc21)CCC3 (centres undefined),10.1,1.2,-1.3,0.1,-2.8,7.3%
O=C(c1ccccc1)c1c2c(cc3sc4ccccc4[n+]13)-c1cccc3cccc-2c13,21.6,241.7*,79.3*,-4.6,-24.8,11.2µM*
O=C(Cn1c(=O)oc2cc(S(=O)(=O)N3CCCC3)ccc21)NCc1ccc(F)cc1,-4.1,11.3,2.5,-4.8,13.6,-2.5%
Cc1ccc(C(=O)NC(=S)N(C)C2CCCCC2)cc1,-0.8,-0.3,-0.3,8.7,-41.1*,x
COc1ccc(C2/C=C\CN(S(=O)(=O)c3ccc4ccccc4c3)CC(=O)N2Cc2ccc(F)cc2)cc1 (centres undefined),5.8,12.2,1.1,-0.1,-1.2,9.3%
O=c1c(-c2ccccc2)c(-c2ccccc2)oc2cc(O)cc(O)c12,-9.9,40.5*,-2.8,-1.3,53.1,x
O=C(CSc1nnnn1C1CC1)N1CCN(Cc2ccccc2F)CC1,-4.7,1.8,0.0,1.2,-34.4*,x
N#Cc1c(-n2ncnc2-c2ccccc2Cl)sc2c1CCCCC2,-1.5,0.0,-0.6,3.1,-34.6*,-1.6%
CCOc1ccccc1NC(=O)NCc1noc2ccc(C)cc12,-10.6,2.5,0.2,-5.8,-15.9,-1.4%
Cc1cc(C)c(O)c(NC(=S)NC(=O)Cc2ccccc2)c1,10.2,33.0*,7.3,2.1,-11.4,x
Cc1cc(-c2ccc(S(=O)(=O)NCc3ccccc3Cl)s2)on1,6.7,7.0,0.5,4.6,5.3,-2.0%
O=C(NCc1ccccc1)C(=O)Nc1nccs1,34.4*,0.9,0.3,-1.4,-28.2,-1.3%
CCOc1ccc(-n2c(=O)[nH]cc(C(=O)N3CCCc4ccccc43)c2=O)cc1,-0.8,1.0,-0.1,-0.3,-0.7,2.1%
O=C(c1c2c(nc3ccccc13)C(=O)N(C1CCCCC1)C2)N1CCN(c2ccc(F)cc2)CC1,-1.1,1.7,-0.6,-1.4,17.0,0.8%

# Bioassay records deposited in PubChem BioAssay by National Center for Advancing Translational Sciences (NCATS).
